Our source for the inhibition values is PubChem BioAssay AID1259417 (TB Discovery Research, Infectious Disease Research Institute, 2018).

A short description of the assay: M. tuberculosis growth inhibition, HTS (AID 1259417).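 Also: bacteria grown with compound for 5 days at 37 °C.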 To be noted: stronger effect = higher value, concentration not given here.
Where [1] appears, read: M. tuberculosis DsRed fluorescence growth inhibition.
[2] abbreviates: M. tuberculosis growth inhibition.

Screen size: about 1,100 compounds; about 760 (69%) were called active. No rule for the calls is given here. The set was probably picked from earlier hits. The list shows a part of the results.

With `CCOc1ccc(NC(=O)c2c(NC(=O)CNCCN3CCOCC3)sc3c2CCC3)cc1`, the inhibition (usually the change of the read-out against control, counted positive when it falls) reads like this: under setting [1], 100% (active); under setting [2], 101%.

Regarding `O=C(CCc1ccccc1)NC(=S)Nc1ccc(N2CCCCC2)cc1`, the inhibition is 82.8% (active) under setting [1] and 59.4% under setting [2].

For the compound `CCOC(=O)Cn1cc(C#N)c2cccc(CC)c21`, the inhibition was 14.1% (active) under setting [1] and 56.3% under setting [2].

For the compound `O=C(Nc1ncc(Cc2cccc(C(F)(F)F)c2)s1)c1cccs1`, the inhibition under setting [1] is 24.1% (inactive) and the inhibition under setting [2] came to 23.5%.

On to `O=C1NC(=NN=Cc2ccccc2O)SC1Cc1ccc(F)cc1` (centres undefined), for which the inhibition reads like this: under setting [1], 99.2% (active); under setting [2], 98.8%.

`CCOC(=O)CSc1ncc(-c2cccc(Cl)c2)cn1`: the inhibition by setting is: under setting [1], 15% (active); under setting [2], 70.5%.

Take `COc1ccc(N2C(=O)C(F)(F)C2c2ccccc2F)cc1` (centres undefined): the inhibition is 33.6% (active) under setting [1] and 75.8% under setting [2].

For `CC(Nc1nc(N2CCN(C(=O)c3ccc(Cl)cc3)CC2)nc2ccccc12)c1ccccc1` (centres undefined), the inhibition under setting [1] was 0.606% (inactive) and the inhibition under setting [2] was -19.8%.

`O=S1(=O)C=CC2ON=C(c3ccc(Cl)cc3)C21` (centres undefined): the inhibition is, setting by setting: under setting [1], 100% (active); under setting [2], 98.3%.

For `CCC1CCCCN1C(=O)COC(=O)c1cc2ccccc2cc1O` (centres undefined), the inhibition reads like this: under setting [1], 37.8% (active); under setting [2], 89%.

Regarding `Cc1cc(C(=O)Oc2ccccc2)ccc1[N+](=O)[O-]`, the inhibition by setting is: under setting [1], 10.6% (active); under setting [2], 55.9%.

Regarding `COc1ccc(NC(=O)c2ccc(C#CC(C)(C)O)s2)cc1`, the inhibition was 58.8% (active) under setting [1] and 31.9% under setting [2].

In the case of `COC(=O)Cc1c(C)c2ccc(OCC(=O)OCc3ccccc3)c(C)c2oc1=O`, the inhibition is 4.42% (active) under setting [1] and 54% under setting [2].

Turning to `Clc1ccc(C2=CC(c3ccc(Cl)cc3)n3nnnc3N2)cc1` (centres undefined), the inhibition runs as follows: under setting [1], 43.4% (active); under setting [2], 39.3%.

On to `Cc1ccc(NC(=O)CSc2ccc(-c3ccccn3)nn2)cc1`, for which the inhibition is 89% (active) under setting [1] and 97.4% under setting [2].

In the case of `Nc1ccccc1Nc1ccccc1`, the inhibition runs as follows: under setting [1], 98.6% (active); under setting [2], 98.4%.

For the compound `CCOC(=O)COc1ccc(C(=O)Nc2cccc(Cl)c2C)cc1`, the inhibition reads like this: under setting [1], 97.7% (active); under setting [2], 97.9%.

With `CCOC(=O)C(C)Sc1ncnc2c1cnn2-c1ccc(F)cc1` (centres undefined), the inhibition was 26.4% (active) under setting [1] and 87.2% under setting [2].

Regarding `COC(=O)COc1ccc2c(-c3ccc(OC)cc3)cc(=O)oc2c1`, the inhibition was 97.7% (active) under setting [1] and 98.3% under setting [2].

Consider `CC12CC3CC(C)(C1)CC(C(=O)Nc1nc4ccccc4s1)(C3)C2`, for which the inhibition runs as follows: under setting [1], 98.3% (active); under setting [2], 97.6%.

For `O=C(C1CCN(c2nnc(-n3cccc3)s2)CC1)N1CCc2ccccc2C1`, the inhibition is 70.1% (active) under setting [1] and 84.1% under setting [2].

With `CCc1c(C)c2ccc(OCC(=O)OC)c(C)c2oc1=O`, the inhibition under setting [1] is 49.4% (active) and the inhibition under setting [2] came out at 89.1%.

With `Clc1ccc(OCCCCn2ccnc2)c(Br)c1`, the inhibition reads like this: under setting [1], 98.8% (active); under setting [2], 99.3%.

As to `CCOC(=O)COc1cc2oc(=O)cc(CC)c2cc1Cl`, the inhibition runs as follows: under setting [1], 6.17% (inactive); under setting [2], 26.9%.

`OC(COCCC12CC3CC(CC(C3)C1)C2)CN1CCc2ccccc2C1` (centres undefined): the inhibition is 1.19% (inactive) under setting [1] and 10.3% under setting [2].

Take `O=C1C=C(c2ccccc2)C(=O)c2ccccc21`: the inhibition reads like this: under setting [1], 12% (active); under setting [2], 58.3%.

`COc1cc(C(=O)Nc2sc3c(c2C(N)=O)CCCC3)c(Br)c(OC)c1OC`: the inhibition by setting is: under setting [1], 27.3% (inactive); under setting [2], 4.82%.

As to `Cc1sc(NC(=O)c2cc3ccccc3oc2=O)c(C(=O)OC(C)C)c1C`, the inhibition reads like this: under setting [1], 6.18% (inactive); under setting [2], 28.3%.

Turning to `COc1cccc(C(=O)Nc2nnc(-c3ccc(Cl)cc3)o2)c1`, the inhibition by setting is: under setting [1], 35.6% (active); under setting [2], 70.5%.

As to `CSc1ncc(C(=O)NCc2ccco2)cn1`, the inhibition was 35.2% (active) under setting [1] and 25.2% under setting [2].

As to `COc1cc(Br)cc2cc(C(=O)Nc3cccc(C(F)(F)F)c3)c(=O)oc12`, the inhibition is, setting by setting: under setting [1], 10.9% (inactive); under setting [2], 29.4%.

`N#Cc1ccc(-c2ccc(OCC(N)=O)cc2)cc1`: the inhibition under setting [1] was 17.9% (active) and the inhibition under setting [2] was found to be 86.6%.

For the compound `Cc1ccc(Cn2c(=N)n(CC(O)c3ccc(Cl)c(Cl)c3)c3ccccc32)cc1` (centres undefined), the inhibition runs as follows: under setting [1], 99.8% (active); under setting [2], 98.9%.

`CCOC(=O)COc1ccc(-c2ccc(C)cc2)cc1`: the inhibition under setting [1] was 24.3% (active) and the inhibition under setting [2] stood at 81.2%.

In the case of `Cc1cccc(NC(=O)c2cc(-c3cccs3)nc3ccccc23)n1`, the inhibition is 8.52% (inactive) under setting [1] and 22.7% under setting [2].

In the case of `CC(C)c1ccc(Nc2nnc(SCC(=O)Nc3ncc(S(=O)(=O)c4ccc([N+](=O)[O-])cc4)s3)s2)cc1`, the inhibition is, setting by setting: under setting [1], -1.44% (inactive); under setting [2], -2.42%.

On to `COc1cccc(C(=O)Nc2sc3c(c2C(N)=O)CCCCCC3)c1`, for which the inhibition under setting [1] was -2.93% (inactive) and the inhibition under setting [2] is -15.5%.

For the compound `COC(=O)CN1C(c2ccc(OC)cc2)=Nc2ccc(Cl)cc2C1c1ccccc1` (centres undefined), the inhibition was 52.5% (active) under setting [1] and 79.3% under setting [2].

Take `Cc1nc2ccc(C(=O)OCc3nnc(-c4ccccc4)o3)cc2nc1C`: the inhibition is -4.41% (inactive) under setting [1] and 0.442% under setting [2].

On to `O=C(COc1ccc(Cl)cc1)Nc1ccc(N2CCN(C(=O)c3ccco3)CC2)c(Cl)c1`, for which the inhibition is, setting by setting: under setting [1], 0.893% (inactive); under setting [2], -16.5%.

Turning to `COC(=O)CSc1ncnc2c1cnn2-c1ccc(F)cc1`, the inhibition by setting is: under setting [1], 27.3% (active); under setting [2], 86.2%.

As to `Cc1cc(C)c(-n2c(O)c(/C=C3\C=CC=N3)c(=O)[nH]c2=O)c(C)c1`, the inhibition runs as follows: under setting [1], 97.7% (active); under setting [2], 98.6%.

In the case of `O=C(OCC#CCSc1nc2ccccc2o1)c1ccco1`, the inhibition under setting [1] was 59.9% (active) and the inhibition under setting [2] is 68.2%.

As to `CCN(CC)S(=O)(=O)c1ccc(Cl)c(C(=O)Oc2cccc3cccnc23)c1`, the inhibition is, setting by setting: under setting [1], 100% (active); under setting [2], 99.3%.

Take `COCCNS(=O)(=O)c1ccc(-c2ccc(C)cc2)cc1`: the inhibition under setting [1] was 98.6% (active) and the inhibition under setting [2] worked out at 98.3%.

In the case of `COCCn1nnnc1C(c1cc2cc(OC)ccc2[nH]c1=O)N1CCC(Cc2ccccc2)CC1` (centres undefined), the inhibition reads like this: under setting [1], 6.25% (inactive); under setting [2], -12.1%.

As to `c1ccc2sc(NC3=NCN(Cc4ccc5c(c4)OCO5)CN3)nc2c1`, the inhibition reads like this: under setting [1], 17.9% (active); under setting [2], 69.1%.

On to `COc1ccc(C2(CNC(=O)c3cc([N+](=O)[O-])cc([N+](=O)[O-])c3)CCCC2)cc1OC`, for which the inhibition runs as follows: under setting [1], 98.6% (active); under setting [2], 94.9%.

Take `COC(=O)COc1ccc2c(=O)c(-c3ccc(Cl)cc3)coc2c1`: the inhibition by setting is: under setting [1], 78.7% (active); under setting [2], 94.8%.

On to `CCCCOC(=O)COc1ccc2c(=O)c(Oc3ccc(OCC)cc3)c(C)oc2c1`, for which the inhibition was 31.4% (active) under setting [1] and 83.7% under setting [2].

On to `COc1cccc(N2CCN(Cc3nc(N)nc(Nc4ccc(C)c(C)c4)n3)CC2)c1`, for which the inhibition under setting [1] was 29.6% (active) and the inhibition under setting [2] stood at 48.8%.

With `COc1cccc(NC(=O)CSc2nnc(-c3ccc(Br)cc3)o2)c1`, the inhibition runs as follows: under setting [1], 17.3% (inactive); under setting [2], 19.2%.

On to `Clc1ccc(Nc2nc(-c3ccccn3)cs2)nc1`, for which the inhibition reads like this: under setting [1], 101% (active); under setting [2], 101%.

For `NC1CCN(c2nc3c(cc2F)c(=O)c(C(=O)O)cn3-c2ccc(F)cc2F)C1` (centres undefined), the inhibition reads like this: under setting [1], 98.3% (active); under setting [2], 98.4%.

As for `COc1cccc(-n2nnnc2S(C)(=O)=O)c1`, the inhibition runs as follows: under setting [1], 99.7% (active); under setting [2], 100%.

Turning to `CCOc1ccc2c(c1)OC(=Cc1cccc(OCC(=O)OC)c1)C2=O`, the inhibition was 10% (active) under setting [1] and 50.5% under setting [2].

For the compound `O=C(Nc1sc2c(c1C(=O)Nc1ccccc1)CCC2)c1cccc(Br)c1`, the inhibition is 0.927% (inactive) under setting [1] and -1.38% under setting [2].
